Molecules are shown by their SMILES. Inconclusive results are not listed. The source made the active and inactive calls. How the source made its calls, unless noted: active means hit-call score of the fitted dose curve at least 0.9, where 1 is the maximum; inactive means score below 0.9.

Assay [1] can be described thus: ATG_CRE_CIS: Attagene CIS-FACTORIAL HepG2 Assay for human cAMP Responsive Element (CRE) binding protein 3 (AID 2282926). Conditions: HepG2 CRE cis-reporter, Attagene multiplexed mRNA; actives raise or lower the signal. The gist of the method: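 HepG2 cells transiently transfected with a multiplexed reporter library (CRE-driven unit among them) were dosed for 24 h. Reporter mRNA was quantified by RT-PCR, fluorescent labelling, HpaI digestion and capillary electrophoresis, with bidirectional fitting against DMSO baseline.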

Assay [2] can be described thus: ATG_CMV_CIS: Attagene CIS-FACTORIAL HepG2 Assay for human CMV (Internal Marker) (AID 2282928).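 Further: endpoint acts as a background internal control marker rather than a target.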 Particulars: HepG2 CMV promoter reporter, transcription factor profiling; actives raise or lower the signal. In a few lines: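 HepG2 cells transiently transfected with multiple cis-regulated reporter units; 24 h compound exposure. Reporter mRNA quantified by RT-PCR, 6-FAM primer-extension labeling, HpaI digestion and capillary electrophoresis; bidirectional fitting against DMSO baseline.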

Assay [3] concerns the target Aryl hydrocarbon receptor (Homo sapiens) (UniProt P35869). The experiment in a line: ATG_Ahr_CIS: Attagene CIS-FACTORIAL HepG2 Assay for human Aryl Hydrocarbon Receptor (Ahr) (AID 2282930). Conditions: HepG2 AhR cis-factorial reporter transcription; actives raise or lower the signal. In a few lines:
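HepG2 cells transiently transfected with cis-element-driven multiplexed reporter transcription units; endogenous transcription factor activity measured as reporter mRNA 24 h after dosing. RT-PCR, 6-FAM labelling, HpaI digestion, capillary electrophoresis; bidirectional fitting versus DMSO baseline.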

Assay [4] can be described thus: ATG_Ets_CIS: Attagene CIS-FACTORIAL HepG2 Assay for human Erythroblast Transformation Specific (ETS) (AID 2282941). Conditions: HepG2 ETS cis-reporter transcription, actives raise or lower the signal. In a few lines:
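HepG2 cells transiently transfected with cis-promoter reporter transcription units were dosed for 24 h; reporter mRNA was measured by RT-PCR, 6-FAM primer extension, HpaI digestion and capillary electrophoresis, with bidirectional fitting against DMSO baseline.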

The target of assay [5] is Hepatocyte nuclear factor 3-beta (Homo sapiens) (UniProt Q9Y261). The experiment in a line: ATG_FoxA2_CIS: Attagene CIS-FACTORIAL HepG2 Assay for human Forkhead box A2 (FOXA2) (AID 2282942). Conditions: HepG2 cis-reporter transcription factor activity, 24 h; actives raise or lower the signal. The gist of the method: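 24 h dosing of HepG2 bearing cis-reporter constructs; mRNA readout by RT-PCR/CE fluorescence; bidirectional fit, DMSO baseline.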

Assay [6] can be described thus: ATG_FoxO_CIS: Attagene CIS-FACTORIAL HepG2 Assay for human Forkhead box O (FoxO) (AID 2282943). Conditions: HepG2 Attagene cis-reporter, FoxO element, mRNA; actives raise or lower the signal. In a few lines:
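HepG2 cells transiently transfected with cis-promoter-driven multiple reporter transcription units; 24 h after chemical dosing, reporter mRNA quantified by RT-PCR, fluorescent primer extension, HpaI digestion and capillary electrophoresis. Bidirectional fitting versus DMSO baseline.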

Assay [7] is described as follows: ATG_GATA_CIS: Attagene CIS-FACTORIAL HepG2 Assay for human GATA Binding Protein (AID 2282944). Particulars: HepG2 GATA cis-element reporter, Attagene multiplex mRNA; actives raise or lower the signal. The gist of the method: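 After transfecting HepG2 cells with multiple cis-regulated reporter units, chemicals are dosed for 24 h; isolated RNA undergoes RT-PCR and fluorescent labeling before capillary electrophoresis, with activity expressed against DMSO.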

For assay [8], the target named is Hypoxia-inducible factor 1-alpha (Homo sapiens) (UniProt Q16665). The experiment in a line: ATG_HIF1a_CIS: Attagene CIS-FACTORIAL HepG2 Assay for human Hypoxia Inducible Factor 1 (HIF1A) (AID 2282951). Conditions: HepG2 Attagene cis-factorial HIF1a reporter transcription; actives raise or lower the signal. The gist of the method: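 After 24 h chemical exposure of reporter-transfected HepG2 cells, reporter cDNA was PCR-amplified, labelled by 6-FAM primer extension (2 min 95 C, 20 s 68 C, 10 min 72 C), HpaI-cut (2 h, 37 C) and analysed by CE.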

The target of assay [9] is Hepatocyte nuclear factor 6 (Homo sapiens) (UniProt Q9UBC0). The experiment in a line: ATG_HNF6_CIS: Attagene CIS-FACTORIAL HepG2 Assay for human Hepatocyte Nuclear Factor 6 (HNF6) (AID 2282952). Particulars: HepG2 Attagene cis-factorial HNF6 reporter transcription; actives raise or lower the signal. In a few lines:
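HepG2 cells transiently transfected with cis-element-driven multiple reporter transcription units, dosed 24 h; reporter mRNA quantified by RT-PCR, FAM primer extension, HpaI digestion and capillary electrophoresis; bidirectional fit versus DMSO baseline.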

Assay [10] addresses Heat shock factor protein 1 (Homo sapiens) (UniProt Q00613). The experiment in a line: ATG_HSE_CIS: Attagene CIS-FACTORIAL HepG2 Assay for human Heat Shock Transcription Factor 1 (HSE) (AID 2282953). Particulars: HepG2 HSE cis-reporter, Attagene RNA transcription; actives raise or lower the signal. The gist of the method: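 Endogenous transcription factor activity captured via cis-promoter reporter units transfected into HepG2; treatment lasted 24 h. Fluorescence intensity of reporter fragments analysed with bidirectional curve fitting, DMSO baseline.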

For assay [11], the target named is Paired box protein Pax-6 (Homo sapiens) (UniProt P26367). Description: ATG_Pax6_CIS: Attagene CIS-FACTORIAL HepG2 Assay for human Paired Box 6 (PAX6) (AID 2282956). Conditions: HepG2 CIS-FACTORIAL PAX6 reporter transcription, RNA readout; actives raise or lower the signal. The gist of the method: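 HepG2 cells transiently transfected with multiplexed cis-promoter reporter units (endogenous TF activity) were dosed for 24 h. Reporter mRNA was quantified by RT-PCR, 6-FAM labeling, HpaI digestion and capillary electrophoresis; bidirectional fitting versus DMSO baseline.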

The nature of assay [12]: ATG_VDRE_CIS: Attagene CIS-FACTORIAL HepG2 Assay for human Vitamin D Receptor Element (VDRE) (AID 2282968). Particulars: HepG2 VDRE cis-reporter transcription, actives raise or lower the signal. The gist of the method: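 HepG2 cells transiently transfected with cis-element reporter units, dosed 24 h; reporter mRNA measured by RT-PCR, 6-FAM labeling, HpaI digestion and capillary electrophoresis. Activity fitted bidirectionally against DMSO baseline.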

Assay [13] can be described thus: ATG_NF_kB_CIS: Attagene CIS-FACTORIAL HepG2 Assay for human Nuclear Factor Kappa B (NF-kB) (AID 2282991). Conditions: HepG2 Attagene cis-factorial NF-kB reporter mRNA; actives raise or lower the signal. In a few lines: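 Fluorescence of labelled RT-PCR products separated by capillary electrophoresis gives reporter mRNA levels from transfected HepG2 cells exposed 24 h; values are fitted in both directions relative to DMSO.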

Assay [14] can be described thus: ATG_NRF2_ARE_CIS: Attagene CIS-FACTORIAL HepG2 Assay for human Nuclear Factor Erythroid 2 Related Factor 2 (NFR2) response to Antioxidant Response Elements (ARE) (AID 2282992). Particulars: HepG2 Attagene ARE/NRF2 reporter, transcription factor activity; actives raise or lower the signal. In a few lines: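 HepG2 cells transiently transfected with multiplexed cis-regulated reporter transcription units measure endogenous transcription factor activity. Reporter mRNA at 24 h is quantified by RT-PCR, fluorescent labelling and capillary electrophoresis, with bidirectional fitting relative to DMSO.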

The nature of assay [15]: ATG_XTT_Cytotoxicity: Cytotoxicity Assessment in the Attagene TRANS-FACTORIAL HepG2 Assay (AID 2283584; active means hit-call score of the fitted dose curve at least 0.9, where 1 is the maximum). The gist of the method: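 HepG2 human liver cells, transiently transfected with multiple GAL4-UAS reporter units, were dosed and read at 24 h by XTT as cell number. Loss of signal was fitted relative to DMSO negative control baseline.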
A short description of assay [16]: ATG_AP_1_CIS: Attagene CIS-FACTORIAL HepG2 Assay for human Activator Protein 1 (AP-1) (AID 2282931). Particulars: HepG2 Attagene cis-factorial AP-1 reporter mRNA; actives raise or lower the signal. In a few lines: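 HepG2, transient cis-reporter transfection; 24 h; readout RT-PCR/CE fluorescence; DMSO baseline, gain and loss fitted.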
A short description of assay [17]: ATG_BRE_CIS: Attagene CIS-FACTORIAL HepG2 Assay for human Bone Morphogenetic Protein (BMP) Response Element (BRE) (AID 2282933). Conditions: HepG2 BMP response element reporter, Attagene transcription factor profiling; actives raise or lower the signal. In a few lines:
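Multiplexed cis-reporter assay, HepG2, 24 h exposure. mRNA from reporter units quantified via RT-PCR/CE; DMSO baseline; bidirectional curve fit.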

Assay [18] can be described thus: ATG_MRE_CIS: Attagene CIS-FACTORIAL HepG2 Assay for human Metal Responsive Element (MRE) (AID 2282954). Conditions: HepG2 MRE cis-reporter transcription, Attagene multiplex; actives raise or lower the signal. The gist of the method:
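HepG2 cells transiently transfected with multiple cis-element reporter units measure endogenous MTF1-driven transcription. After 24 h compound exposure, reporter mRNA is quantified by RT-PCR with 6-FAM labelling, HpaI digestion and capillary electrophoresis; bidirectional fits versus DMSO.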

Assay [19] can be described thus: ATG_SREBP_CIS: Attagene CIS-FACTORIAL HepG2 Assay for human Sterol Regulatory Element Binding (SREBP) (AID 2282962). Particulars: HepG2 Attagene cis-factorial SREBP reporter, mRNA; actives raise or lower the signal. The gist of the method: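 HepG2 cells transiently transfected with multiplexed cis-element reporter units report endogenous transcription factor activity. After 24 h of chemical exposure, reporter mRNA was quantified by RT-PCR, 6-FAM labelling, HpaI digestion and capillary electrophoresis; bidirectional fits used DMSO as baseline.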

The target of assay [20] is Cellular tumor antigen p53 (Homo sapiens) (UniProt P04637). The experiment in a line: ATG_p53_CIS: Attagene CIS-FACTORIAL HepG2 Assay for human p53 Transcription Factor (AID 2282994). Particulars: HepG2 p53 cis-element reporter, Attagene mRNA; actives raise or lower the signal. In a few lines:
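HepG2 cells transiently transfected with multiplexed cis-regulated reporter transcription units read endogenous TF activity. After 24 h compound exposure, reporter mRNA was quantified by RT-PCR, fluorescent labelling, HpaI digestion and capillary electrophoresis; bidirectional fits versus DMSO baseline.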

Aryl hydrocarbon receptor (Homo sapiens), sequence (P35869 whole entry, looked up): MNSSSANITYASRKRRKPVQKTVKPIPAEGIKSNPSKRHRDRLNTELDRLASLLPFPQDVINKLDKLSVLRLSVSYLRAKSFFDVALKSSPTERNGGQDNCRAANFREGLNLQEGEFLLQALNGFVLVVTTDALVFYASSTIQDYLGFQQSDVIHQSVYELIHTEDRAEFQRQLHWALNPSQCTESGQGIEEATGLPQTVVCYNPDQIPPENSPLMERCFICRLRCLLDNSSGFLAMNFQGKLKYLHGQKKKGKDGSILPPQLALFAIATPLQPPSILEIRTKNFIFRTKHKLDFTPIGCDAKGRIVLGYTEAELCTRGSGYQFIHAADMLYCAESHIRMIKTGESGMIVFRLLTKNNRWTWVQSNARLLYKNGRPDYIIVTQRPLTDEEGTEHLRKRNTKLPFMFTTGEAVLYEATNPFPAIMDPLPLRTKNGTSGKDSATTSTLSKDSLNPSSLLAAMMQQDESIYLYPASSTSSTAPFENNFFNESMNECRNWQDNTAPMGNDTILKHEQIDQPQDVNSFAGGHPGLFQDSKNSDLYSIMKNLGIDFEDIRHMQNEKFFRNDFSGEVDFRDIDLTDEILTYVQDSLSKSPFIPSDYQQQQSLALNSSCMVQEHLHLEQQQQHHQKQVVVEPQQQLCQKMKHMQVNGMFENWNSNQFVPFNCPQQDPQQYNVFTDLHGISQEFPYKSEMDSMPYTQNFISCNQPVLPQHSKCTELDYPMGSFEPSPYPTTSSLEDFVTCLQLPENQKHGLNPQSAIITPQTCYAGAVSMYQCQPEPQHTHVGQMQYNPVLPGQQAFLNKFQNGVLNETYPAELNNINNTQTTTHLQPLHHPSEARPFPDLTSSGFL
Cellular tumor antigen p53 (Homo sapiens), sequence (P04637 whole entry, looked up): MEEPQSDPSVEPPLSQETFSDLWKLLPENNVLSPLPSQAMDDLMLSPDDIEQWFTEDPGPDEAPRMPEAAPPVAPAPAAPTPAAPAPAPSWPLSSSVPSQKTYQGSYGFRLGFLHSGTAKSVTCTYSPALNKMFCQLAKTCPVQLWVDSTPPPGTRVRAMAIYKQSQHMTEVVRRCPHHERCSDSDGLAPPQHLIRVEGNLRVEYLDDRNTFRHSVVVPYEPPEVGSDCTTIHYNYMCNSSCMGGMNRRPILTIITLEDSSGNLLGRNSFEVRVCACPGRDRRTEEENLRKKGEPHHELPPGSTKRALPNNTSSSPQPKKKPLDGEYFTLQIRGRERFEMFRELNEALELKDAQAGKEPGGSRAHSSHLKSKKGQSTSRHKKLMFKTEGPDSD
Hypoxia-inducible factor 1-alpha (Homo sapiens), sequence (Q16665 whole entry, looked up): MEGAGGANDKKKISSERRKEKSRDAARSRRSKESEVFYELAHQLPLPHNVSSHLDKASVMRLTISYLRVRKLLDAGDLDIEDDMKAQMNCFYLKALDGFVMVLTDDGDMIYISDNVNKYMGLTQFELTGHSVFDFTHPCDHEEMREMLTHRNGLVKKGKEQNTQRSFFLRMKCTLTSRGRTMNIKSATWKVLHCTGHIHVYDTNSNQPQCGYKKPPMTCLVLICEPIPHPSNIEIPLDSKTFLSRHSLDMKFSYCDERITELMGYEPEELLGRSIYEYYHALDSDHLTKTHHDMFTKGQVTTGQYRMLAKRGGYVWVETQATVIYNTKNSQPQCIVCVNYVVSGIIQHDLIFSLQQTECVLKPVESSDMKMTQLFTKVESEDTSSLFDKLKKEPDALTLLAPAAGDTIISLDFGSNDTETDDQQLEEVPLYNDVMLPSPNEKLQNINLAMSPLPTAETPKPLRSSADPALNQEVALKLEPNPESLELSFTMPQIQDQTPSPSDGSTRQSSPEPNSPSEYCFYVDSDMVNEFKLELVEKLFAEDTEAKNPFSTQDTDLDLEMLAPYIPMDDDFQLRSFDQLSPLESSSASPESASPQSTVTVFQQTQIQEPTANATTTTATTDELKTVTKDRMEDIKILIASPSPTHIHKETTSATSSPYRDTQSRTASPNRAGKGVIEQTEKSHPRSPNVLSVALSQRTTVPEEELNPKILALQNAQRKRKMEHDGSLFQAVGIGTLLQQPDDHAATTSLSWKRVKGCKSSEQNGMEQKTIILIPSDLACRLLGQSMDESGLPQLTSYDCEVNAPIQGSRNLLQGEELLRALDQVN
Hepatocyte nuclear factor 6 (Homo sapiens), sequence (Q9UBC0 whole entry, looked up): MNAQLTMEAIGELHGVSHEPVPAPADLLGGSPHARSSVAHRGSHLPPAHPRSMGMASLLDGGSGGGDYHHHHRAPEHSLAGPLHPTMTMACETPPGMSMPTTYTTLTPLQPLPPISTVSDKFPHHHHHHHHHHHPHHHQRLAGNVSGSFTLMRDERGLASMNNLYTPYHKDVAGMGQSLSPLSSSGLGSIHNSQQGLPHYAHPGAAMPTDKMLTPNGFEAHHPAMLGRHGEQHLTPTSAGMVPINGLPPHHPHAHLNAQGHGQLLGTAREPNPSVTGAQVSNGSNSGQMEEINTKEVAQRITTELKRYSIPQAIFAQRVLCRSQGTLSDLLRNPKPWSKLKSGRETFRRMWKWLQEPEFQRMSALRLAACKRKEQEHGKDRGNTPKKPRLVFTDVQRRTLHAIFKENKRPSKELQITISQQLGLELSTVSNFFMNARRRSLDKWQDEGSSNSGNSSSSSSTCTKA
Heat shock factor protein 1 (Homo sapiens), sequence (Q00613 whole entry, looked up, the tested form may be a part): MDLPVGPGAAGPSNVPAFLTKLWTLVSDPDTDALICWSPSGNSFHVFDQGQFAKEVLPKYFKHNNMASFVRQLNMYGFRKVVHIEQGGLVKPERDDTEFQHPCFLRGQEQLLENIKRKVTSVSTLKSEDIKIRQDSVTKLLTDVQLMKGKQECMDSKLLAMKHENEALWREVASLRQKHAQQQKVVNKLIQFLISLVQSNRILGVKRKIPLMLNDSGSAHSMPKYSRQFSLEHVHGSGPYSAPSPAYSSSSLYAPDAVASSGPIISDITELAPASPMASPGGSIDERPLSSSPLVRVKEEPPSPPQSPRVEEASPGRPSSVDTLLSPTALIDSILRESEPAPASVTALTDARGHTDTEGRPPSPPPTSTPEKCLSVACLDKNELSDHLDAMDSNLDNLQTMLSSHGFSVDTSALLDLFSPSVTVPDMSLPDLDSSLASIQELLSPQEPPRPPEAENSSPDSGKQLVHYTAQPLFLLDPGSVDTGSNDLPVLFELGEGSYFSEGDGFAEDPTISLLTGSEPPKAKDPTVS
Paired box protein Pax-6 (Homo sapiens), sequence (P26367 whole entry, looked up): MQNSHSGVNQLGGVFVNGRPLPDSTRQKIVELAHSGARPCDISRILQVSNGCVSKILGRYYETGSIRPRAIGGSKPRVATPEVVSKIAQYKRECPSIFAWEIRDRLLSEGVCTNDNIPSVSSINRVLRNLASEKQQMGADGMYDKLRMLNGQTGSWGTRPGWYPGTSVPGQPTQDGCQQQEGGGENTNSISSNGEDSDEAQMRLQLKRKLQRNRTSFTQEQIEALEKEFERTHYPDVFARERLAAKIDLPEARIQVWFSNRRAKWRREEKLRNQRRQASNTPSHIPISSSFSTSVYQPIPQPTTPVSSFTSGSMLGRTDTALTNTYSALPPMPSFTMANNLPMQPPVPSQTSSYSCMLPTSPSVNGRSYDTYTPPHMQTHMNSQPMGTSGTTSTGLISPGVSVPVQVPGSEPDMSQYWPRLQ
Hepatocyte nuclear factor 3-beta (Homo sapiens), sequence (Q9Y261 whole entry, looked up): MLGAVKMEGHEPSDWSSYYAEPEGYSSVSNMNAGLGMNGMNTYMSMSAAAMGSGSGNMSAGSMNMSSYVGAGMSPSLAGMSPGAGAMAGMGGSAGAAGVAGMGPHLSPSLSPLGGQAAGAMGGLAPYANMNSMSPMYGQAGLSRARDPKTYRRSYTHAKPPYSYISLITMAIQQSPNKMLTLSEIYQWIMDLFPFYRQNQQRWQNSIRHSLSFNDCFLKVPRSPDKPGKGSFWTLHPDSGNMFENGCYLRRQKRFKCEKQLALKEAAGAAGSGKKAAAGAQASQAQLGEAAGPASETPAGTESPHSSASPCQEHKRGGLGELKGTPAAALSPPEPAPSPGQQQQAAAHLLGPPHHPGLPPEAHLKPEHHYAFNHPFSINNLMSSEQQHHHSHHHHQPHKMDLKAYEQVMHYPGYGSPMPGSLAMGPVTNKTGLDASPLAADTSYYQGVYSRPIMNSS

In the case of `Nc1ccc(-c2ccc(N)c(N)c2)cc1N`, the molecule was classed as inactive in assay [1], in assay [2], in assay [3], in assay [4], in [5] and in [6]. Further, the result in [7], in [8], in assay [9], in assay [10], in assay [11] and in assay [12] was inactive. For the same molecule, the molecule was classed as inactive in [13] and in assay [15]. Also, in [14], the AC50 is 14 µM (active).
For the molecule `COC(=O)COc1ccc(Cl)cc1Cl`, the outcome in assay [1], in assay [2], in [16], in assay [17], in assay [4] and in assay [7] was inactive. Further, the result in assay [8], in [9], in assay [10], in assay [18], in assay [11] and in assay [19] was inactive. The outcome in assay [12], in [13], in [14] and in [20] was inactive.
On to `CSc1nc(N=[N+]=[N-])nc(NC(C)C)n1`, for which the molecule was classed as inactive in assay [1], in [3], in assay [5], in assay [6], in assay [7] and in assay [8]. Moreover, the molecule was classed as inactive in [9], in [10], in [19], in assay [12], in assay [13] and in assay [20]. Also, in assay [15], the result was inactive. For the same molecule, the AC50 is 52.8 µM (active) in assay [2] and 100 µM (active) in assay [14].
In the case of `CC[N+](=O)[O-]`, the molecule was called inactive in [1], in assay [2], in assay [3], in assay [17], in assay [4] and in assay [6]. The outcome in assay [7], in assay [8], in assay [9], in assay [10], in [18] and in assay [11] was inactive. Besides, the outcome in assay [19], in assay [12], in assay [13], in assay [14] and in assay [20] was inactive.

These data come from PubChem BioAssay (EPA / NIEHS).
